Screens (PubChem)
This is a sample that favours compounds with a hit; in the whole collection about 4.7% have one here.
D1 agonist – Allosteric Agonists of the Human D1 Dopamine Receptor: qHTS | D(1A) dopamine receptor (Homo sapiens), P21728 | HEK293 T-REx D1 cells, calcium flux, agonist mode | activation, % at 2 µM | 1% of 360,000 active | AID 504660, 2011
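Tetracycline-induced HEK293 TREx D1 cells, force-coupled to calcium signalling, were dye-loaded with a no-wash calcium kit. Compound was pin-added after a 10 s baseline. Fluorescence was read kinetically at 1 cycle/s for 180 s, with calcium rises flagged as agonism.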
D1 antagonist – Antagonist of Human D 1 Dopamine Receptor: qHTS | 3.2% of 360,000 active | activity change, negative = inhibition, % at 10 µM | D(1A) dopamine receptor (Homo sapiens), P21728 | HEK293 TREx D1 cells, calcium flux, dopamine EC80; hits give low values; in the data active = activity change below about -30%
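Tetracycline-induced HEK293 Trex D1 cells, force-coupled to calcium, dye-loaded; compounds added and read 180 s, then EC80 dopamine added and calcium flux tracked kinetically another 180 s.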
TRHR enhancer – qHTS for Small Molecule Agonists and Allosteric Enhancers of Human TRH Receptor: Primary Screen for Enhancers; TRHR cells, fluo-8 calcium fluorescence, EC20 TRH enhancement; 0.66% of 360,000 active; enhancement, % at 2 µM; Thyrotropin-releasing hormone receptor (Homo sapiens), P34981; AID 493056, 2011; in the data active = enhancement above about 30%
Target sequence (P34981 whole entry, looked up): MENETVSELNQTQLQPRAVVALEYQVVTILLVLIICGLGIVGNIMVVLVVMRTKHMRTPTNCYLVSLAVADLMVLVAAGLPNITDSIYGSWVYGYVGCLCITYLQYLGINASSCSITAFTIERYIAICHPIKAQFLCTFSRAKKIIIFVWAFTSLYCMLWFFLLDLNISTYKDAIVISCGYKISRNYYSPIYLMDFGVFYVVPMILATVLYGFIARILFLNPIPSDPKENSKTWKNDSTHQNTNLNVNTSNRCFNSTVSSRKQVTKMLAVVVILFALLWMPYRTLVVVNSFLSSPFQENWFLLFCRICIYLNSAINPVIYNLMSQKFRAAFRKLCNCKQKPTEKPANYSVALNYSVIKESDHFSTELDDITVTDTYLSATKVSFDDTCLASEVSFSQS
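Enhancer read-out: after compound pinning and an initial kinetic agonist-mode read, an EC20 of TRH (10 nM final) was injected and fluo-8 calcium signal (Ex 480/Em 530) followed at 1 s/cycle for 100 cycles in TRHR-expressing cells.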
TRHR ag – qHTS for Small Molecule Agonists and Allosteric Enhancers of Human TRH Receptor: Primary Screen for Agonists. TRHR cells, calcium flux fluo-8, FDSS agonist mode. AID 493084, 2011. activation, % at 2 µM. 0.18% of 360,000 active. Thyrotropin-releasing hormone receptor (Homo sapiens), P34981
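Agonist-mode FDSS calcium read (Ex 480/Em 530, 1 s cycles) in 1536-well TRHR cells with fluo-8 dye, after 10-cycle baseline and 23 nL compound addition; TRH at EC20 (10 nM final) added afterwards for the enhancer phase.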
D1 potentiator – Potentiators of Human D1 Dopamine Receptor: qHTS; D(1A) dopamine receptor (Homo sapiens), P21728; 0.036% of 360,000 active; potentiation, % at 10 µM; HEK293 TREx D1 cells, calcium flux, dopamine EC20 potentiation; AID 504651, 2011; in the data active = potentiation above about 30%
A number is an active result; i = inactive; nt = no result shown. Rule as the data show it, unless noted: active = activation above about 30%; inactive = the rest.

SMILES | D1 agonist | D1 antagonist | TRHR enhancer | TRHR ag | D1 potentiator
COc1ccc(OC)c(N/C(N)=N/c2nc(C)cc(C)n2)c1 | i | i | i | i | i
O=C(NCc1ccc(F)cc1)c1c(O)c2cccc3c2n(c1=O)CCC3 | i | i | i | i | i
COC(=O)/C=C1\N/C(=N\c2nc(C)cc(C)n2)N(c2ccccc2)C1=O | i | -52 | i | i | i
C=CCC1S/C(=N/N=C/c2cccs2)NC1=O (centres undefined) | i | i | i | i | i
CCc1cc2c(=O)n(Cc3ccco3)c(SCC(=O)NC3CCS(=O)(=O)C3)nc2s1 (centres undefined) | i | i | i | i | i
O=C(/C=C/c1cccs1)Nc1nc(-c2ccccc2)cs1 | i | -36 | i | i | i
O=C(C1CCN(S(=O)(=O)Cc2ccccc2)CC1)N1CCN(c2ncccn2)CC1 | i | i | i | i | i
CCCCN(C(=O)C1CC(=O)N(CCc2ccc(OC)c(OC)c2)C1)c1c(N)n(CCCC)c(=O)[nH]c1=O (centres undefined) | i | i | 30 | i | i
O=[N+]([O-])c1ccc(-c2ccc(/C=N/Nc3nc(N4CCCCC4)nc(N4CCCCC4)n3)o2)cc1 | 47 | i | i | i | i
Cc1c2cnn(-c3ccccc3)c(=O)c2c(C)n1CCCC(=O)Nc1cc(F)ccc1F | i | i | i | i | i
CSc1nn(Cc2ccccc2C)c(NC(C)=O)c1S(=O)(=O)c1ccc(C)cc1 | i | -33 | i | i | i
O=C(CCCC(=O)c1ccc(F)cc1)c1ccc(F)cc1 | i | i | i | i | i
COc1cccc(CNC(=O)c2ccc3c(c2)c(C)c(C)n3Cc2ccccc2)c1 | i | -32.6 | i | i | i
CCOC(=O)c1ccc(NC(=O)COCc2cc(-c3ccc4c(c3)OCO4)on2)cc1 | i | i | i | i | i
CCOC(=O)N1CCN(CC(O)COc2ccc(-c3ccccc3)cc2)CC1 (centres undefined) | i | -31.4 | i | i | i
Cc1ccc(-n2c(CCC(=O)O)ccc2-c2cccs2)cc1Cl | i | -57 | i | i | i
CCN(Cc1ccccc1)C(=O)Cn1c(=O)n(-c2ccc(Cl)c(Cl)c2)c(=O)c2c(C)c(C(=O)N(C)C)sc21 | i | i | i | i | i
COc1ccc(CNC(=O)C(C)Sc2ccc(S(=O)(=O)N3CCOCC3)cn2)cc1 (centres undefined) | i | -32 | i | i | i
O=C(CCCOc1ccc(Cl)cc1)NC1CCCCC1 | i | i | i | i | i
CCCNC(=O)c1nnsc1S(=O)(=O)c1ccc(Cl)cc1 | i | -38.8 | i | i | i
CC(C)CCOc1ccccc1Cn1c(=O)sc2ccccc21 | 34.8 | i | i | i | i
CCCC(=O)Nc1ccc2c(c1)C(=O)NC2=O | i | i | i | i | i
COC(=O)CN1C(c2cccc(Cl)c2)=Nc2ccc(Cl)cc2C1c1ccccc1 (centres undefined) | i | i | i | i | i
CCOC(=O)C1(CCOc2ccccc2)CCN(Cc2cccc(OC)c2O)CC1 | i | -45 | i | i | i
Cc1nn(C(C)C)c(C)c1CN1CCC(C(=O)Nc2cccc(-c3cccc(F)c3)c2)CC1 | 32 | i | i | i | i
SMILES | D1 agonist | D1 antagonist | TRHR enhancer | TRHR ag | D1 potentiator
O=C(CNC(=O)c1ccccc1Br)N/N=C/c1ccc(O)cc1 | i | i | i | i | i
COc1ccc(N2CCN(CC(O)COCCOc3ccc(Br)cc3)CC2)cc1 (centres undefined) | i | i | i | i | i
COc1ccccc1NC(=S)NC(=O)C1CC1 | i | -42.3 | i | i | i
CCCCn1c(N)c(N(CC)C(=O)C2CCCC2)c(=O)[nH]c1=O | i | i | 36 | i | i
O=C(CSCc1ccc(F)cc1)N1CCc2c([nH]c3ccccc23)C1c1ccc(Cl)cc1 (centres undefined) | i | -31 | i | i | i
CCOC(=O)C1=C(C)Nc2ncnn2C1c1cc(Br)ccc1F (centres undefined) | i | -32.8 | i | i | i
O=C(O)c1cc(NC(=O)c2ccccc2F)cc(NC(=O)c2ccccc2F)c1 | i | i | i | i | i
NC[C@H](Cc1ccccc1)NCCCCC1CCCCC1 | i | nt | i | i | i
CCOc1ccc(CNCc2c(C(=O)O)n(Cc3ccccc3C)c3cc(OC)ccc23)cc1OC | i | i | i | i | i
O=C1OC(c2ccccc2)Cc2cc(C(=O)N3CCN(c4ccc(F)cc4)CC3)ccc21 (centres undefined) | i | i | i | i | i
CC(C)(C)C(=O)c1sc2nc(-c3cccs3)cc(C(F)(F)F)c2c1N | i | i | i | i | i
COc1cccc(NC(=O)Cc2ccccc2)c1 | i | i | i | i | i
CCOC(=O)C(Oc1ccc2c(-c3ccccc3)cc(=O)oc2c1)c1ccccc1 (centres undefined) | i | -31 | i | i | i
CN(CC(=O)Nc1ccc(F)cc1)C(=O)c1cccc(NS(=O)(=O)c2ccccc2)c1 | i | i | i | i | i
S=C(NCC1CCCO1)N1CCN(c2cccc(Cl)c2)CC1 (centres undefined) | i | i | i | i | i
O=C(COc1ccccc1N1C(=O)C2C3C=CC(C3)C2C1=O)c1ccccc1 (centres undefined) | i | i | i | i | i
COc1ccc(-c2nn(-c3ccccc3)cc2C(=O)Nc2ccccc2OC)cc1 | i | i | 44 | i | i
C/C(=N\NC(=O)c1ccn(C)n1)c1cccc(NC(=O)c2ccncc2)c1 | i | -47 | i | i | i
Cc1ccc(N2C(=O)/C(=C\c3ccc(C(C)C)cc3)N=C2SC2CCOC2=O)cc1 (centres undefined) | i | -38 | i | i | i
Cc1cc2c(s1)c1cnn(Cc3c(F)ccc(Cl)c3F)c(=O)c1n2C | i | i | i | i | i
COc1ccc(NC(C)C(=O)N/N=C/c2ccccc2OCc2cccc(Br)c2)cc1 (centres undefined) | i | i | 34 | i | i
C=Cc1cc2c(s1)c1cnn(Cc3ccccc3F)c(=O)c1n2C | i | i | i | i | i
CN(C)C(CNC(=O)Cc1cccc(C(F)(F)F)c1)c1ccco1 (centres undefined) | i | -48 | i | i | i
COc1cccc(NC(=O)Cn2c(=O)n(CCCCC(=O)NCCc3ccccc3)c(=O)c3ccccc32)c1 | i | -43.9 | i | i | i
COc1cccc(OC)c1NC(=O)CN(C)S(=O)(=O)c1ccc2c(c1)OCCO2 | i | i | i | i | i
CN(CC(=O)Nc1ccc(Cl)c(C(F)(F)F)c1)C(=O)c1cccs1 | i | -51 | i | i | i
CN(c1cccc(NC(=O)c2ccc(Cl)c(S(=O)(=O)Nc3ccccc3)c2)c1)S(C)(=O)=O | i | -42 | i | i | i
COc1cccc(NC(=O)CNC(=O)Cn2c(C)cc3ccccc3c2=O)c1 | i | i | i | i | i
